Key:
Assay in all cases: SPOT peptide array binding signal intensity (averaged, normalized) (arbitrary units (background-subtracted, floor 0; scale differs between SH3 domains)); higher = stronger binding of the SH3 domain to the peptide
AgAbp1 = molecular target: AgAbp1
Protocol: (§1)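 GST-tagged SH3 domains from S. cerevisiae (Sc), A. gossypii (Ag), C. albicans (Ca) and S. pombe (Sp) were incubated at 10 ug/ml overnight at 4 C on cellulose SPOT membranes carrying 292 synthetic 15-mer peptides mined from the S. cerevisiae proteome (cysteines replaced by serines). Binding was detected with anti-GST antibody, HRP secondary and chemiluminescence, quantified with Genespotter, and reported as normalized spot intensities averaged over biological replicates.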

AgBbc1 = molecular target: AgBbc1
Protocol: as §1

AgBem1-D1 = molecular target: AgBem1-D1
Protocol: as §1

AgBzz1-D1 = molecular target: AgBzz1-D1
Protocol: as §1

AgBzz1-D2 = molecular target: AgBzz1-D2
Protocol: as §1

AgCyk3 = molecular target: AgCyk3
Protocol: as §1

AgFus1 = molecular target: AgFus1
Protocol: as §1

AgHof1 = molecular target: AgHof1
Protocol: as §1

AgHse1 = molecular target: AgHse1
Protocol: as §1

AgLsb1 = molecular target: AgLsb1
Protocol: as §1

AgLsb4 = molecular target: AgLsb4
Protocol: as §1

AgMyo5 = molecular target: AgMyo5
Protocol: as §1

AgNbp2 = molecular target: AgNbp2
Protocol: as §1

AgRvs167 = molecular target: AgRvs167
Protocol: as §1

AgSho1 = molecular target: AgSho1
Protocol: as §1

AgSla1-D1-D2 = molecular target: AgSla1-D1-D2
Protocol: as §1

AgSla1-D3 = molecular target: AgSla1-D3
Protocol: as §1

CaAbp1-D1 = molecular target: CaAbp1-D1
Protocol: as §1

CaAbp1-D2 = molecular target: CaAbp1-D2
Protocol: as §1

CaBbc1 = molecular target: CaBbc1
Protocol: as §1

CaBem1-D1 = molecular target: CaBem1-D1
Protocol: as §1

CaBzz1-D1 = molecular target: CaBzz1-D1
Protocol: as §1

CaBzz1-D2 = molecular target: CaBzz1-D2
Protocol: as §1

CaCyk3 = molecular target: CaCyk3
Protocol: as §1

CaFus1 = molecular target: CaFus1
Protocol: as §1

CaHof1 = molecular target: CaHof1
Protocol: as §1

CaHse1 = molecular target: CaHse1
Protocol: as §1

CaLsb1 = molecular target: CaLsb1
Protocol: as §1

CaLsb4 = molecular target: CaLsb4
Protocol: as §1

CaMyo5 = molecular target: CaMyo5
Protocol: as §1

CaNbp2 = molecular target: CaNbp2
Protocol: as §1

CaRvs167 = molecular target: CaRvs167
Protocol: as §1

CaRvs167-3 = molecular target: CaRvs167-3
Protocol: as §1

CaSho1 = molecular target: CaSho1
Protocol: as §1

CaSla1-D1-D2 = molecular target: CaSla1-D1-D2
Protocol: as §1

CaSla1-D3 = molecular target: CaSla1-D3
Protocol: as §1

ScAbp1 = molecular target: ScAbp1
Protocol: as §1

ScBbc1 = molecular target: ScBbc1
Protocol: as §1

ScBem1-D1 = molecular target: ScBem1-D1
Protocol: as §1

ScBzz1-D1 = molecular target: ScBzz1-D1
Protocol: as §1

ScBzz1-D2 = molecular target: ScBzz1-D2
Protocol: as §1

ScCyk3 = molecular target: ScCyk3
Protocol: as §1

ScFus1 = molecular target: ScFus1
Protocol: as §1

ScHof1 = molecular target: ScHof1
Protocol: as §1

ScHse1 = molecular target: ScHse1
Protocol: as §1

ScLsb1 = molecular target: ScLsb1
Protocol: as §1

ScLsb2 = molecular target: ScLsb2
Protocol: as §1

ScLsb3 = molecular target: ScLsb3
Protocol: as §1

ScLsb4 = molecular target: ScLsb4
Protocol: as §1

ScMyo3 = molecular target: ScMyo3
Protocol: as §1

ScMyo5 = molecular target: ScMyo5
Protocol: as §1

ScNbp2 = molecular target: ScNbp2
Protocol: as §1

ScPex13 = molecular target: ScPex13
Protocol: as §1

ScRvs167 = molecular target: ScRvs167
Protocol: as §1

ScSho1 = molecular target: ScSho1
Protocol: as §1

ScSla1-D1-D2 = molecular target: ScSla1-D1-D2
Protocol: as §1

ScSla1-D3 = molecular target: ScSla1-D3
Protocol: as §1

SpAbp1-D1 = molecular target: SpAbp1-D1
Protocol: as §1

SpBbc1 = molecular target: SpBbc1
Protocol: as §1

SpBzz1-D1 = molecular target: SpBzz1-D1
Protocol: as §1

SpBzz1-D2 = molecular target: SpBzz1-D2
Protocol: as §1

SpCyk3 = molecular target: SpCyk3
Protocol: as §1

SpHof1 = molecular target: SpHof1
Protocol: as §1

SpHof1-2 = molecular target: SpHof1-2
Protocol: as §1

SpHof1-3 = molecular target: SpHof1-3
Protocol: as §1

SpHse1 = molecular target: SpHse1
Protocol: as §1

SpLsb1 = molecular target: SpLsb1
Protocol: as §1

SpLsb4 = molecular target: SpLsb4
Protocol: as §1

SpMyo1 = molecular target: SpMyo1
Protocol: as §1

SpNbp2 = molecular target: SpNbp2
Protocol: as §1

SpPex13 = molecular target: SpPex13
Protocol: as §1

SpRvs167 = molecular target: SpRvs167
Protocol: as §1

SpSla1-D1-D2 = molecular target: SpSla1-D1-D2
Protocol: as §1

SpSla1-D3 = molecular target: SpSla1-D3
Protocol: as §1

PKMLPIPSKPTLFDL
SPOT peptide array binding signal intensity (AgAbp1): 47 | SPOT peptide array binding signal intensity (AgBbc1): 7.5 | SPOT peptide array binding signal intensity (AgBem1-D1): 490 | SPOT peptide array binding signal intensity (AgBzz1-D1): 24 | SPOT peptide array binding signal intensity (AgBzz1-D2): ≤ 0 | SPOT peptide array binding signal intensity (AgCyk3): ≤ 0 | SPOT peptide array binding signal intensity (AgFus1): 212 | SPOT peptide array binding signal intensity (AgHof1): 6 | SPOT peptide array binding signal intensity (AgHse1): 106 | SPOT peptide array binding signal intensity (AgLsb1): 2 | SPOT peptide array binding signal intensity (AgLsb4): 18.5 | SPOT peptide array binding signal intensity (AgMyo5): 3.25 | SPOT peptide array binding signal intensity (AgNbp2): 91 | SPOT peptide array binding signal intensity (AgRvs167): 3.33 | SPOT peptide array binding signal intensity (AgSho1): 776 | SPOT peptide array binding signal intensity (AgSla1-D1-D2): ≤ 0 | SPOT peptide array binding signal intensity (AgSla1-D3): 5.5 | SPOT peptide array binding signal intensity (CaAbp1-D1): 434 | SPOT peptide array binding signal intensity (CaAbp1-D2): 459 | SPOT peptide array binding signal intensity (CaBbc1): 38.8 | SPOT peptide array binding signal intensity (CaBem1-D1): 95 | SPOT peptide array binding signal intensity (CaBzz1-D1): 362 | SPOT peptide array binding signal intensity (CaBzz1-D2): 146 | SPOT peptide array binding signal intensity (CaCyk3): 7 | SPOT peptide array binding signal intensity (CaFus1): 852 | SPOT peptide array binding signal intensity (CaHof1): ≤ 0 | SPOT peptide array binding signal intensity (CaHse1): 79 | SPOT peptide array binding signal intensity (CaLsb1): 2 | SPOT peptide array binding signal intensity (CaLsb4): 209 | SPOT peptide array binding signal intensity (CaMyo5): 89.5

RRSKSLPITPKSIFN
SPOT peptide array binding signal intensity (AgAbp1): 47 | SPOT peptide array binding signal intensity (AgBbc1): 30.8 | SPOT peptide array binding signal intensity (AgBem1-D1): 374 | SPOT peptide array binding signal intensity (AgBzz1-D1): 59 | SPOT peptide array binding signal intensity (AgBzz1-D2): 25 | SPOT peptide array binding signal intensity (AgCyk3): 6.5 | SPOT peptide array binding signal intensity (AgFus1): 79.5 | SPOT peptide array binding signal intensity (AgHof1): 125 | SPOT peptide array binding signal intensity (AgHse1): 306 | SPOT peptide array binding signal intensity (AgLsb1): 1.5 | SPOT peptide array binding signal intensity (AgLsb4): 78.5 | SPOT peptide array binding signal intensity (AgMyo5): 0.5 | SPOT peptide array binding signal intensity (AgNbp2): 27 | SPOT peptide array binding signal intensity (AgRvs167): 0.667 | SPOT peptide array binding signal intensity (AgSho1): 2230 | SPOT peptide array binding signal intensity (AgSla1-D1-D2): 350 | SPOT peptide array binding signal intensity (AgSla1-D3): ≤ 0 | SPOT peptide array binding signal intensity (CaAbp1-D1): 144 | SPOT peptide array binding signal intensity (CaAbp1-D2): 310 | SPOT peptide array binding signal intensity (CaBbc1): 103 | SPOT peptide array binding signal intensity (CaBem1-D1): 55 | SPOT peptide array binding signal intensity (CaBzz1-D1): 146 | SPOT peptide array binding signal intensity (CaBzz1-D2): 61 | SPOT peptide array binding signal intensity (CaCyk3): 13.5 | SPOT peptide array binding signal intensity (CaFus1): 368 | SPOT peptide array binding signal intensity (CaHof1): 1 | SPOT peptide array binding signal intensity (CaHse1): 1 | SPOT peptide array binding signal intensity (CaLsb1): 1 | SPOT peptide array binding signal intensity (CaLsb4): 57 | SPOT peptide array binding signal intensity (CaMyo5): 3 | SPOT peptide array binding signal intensity (CaNbp2): 128 | SPOT peptide array binding signal intensity (CaRvs167): 2.33 | SPOT peptide array binding signal intensity (CaRvs167-3): 8.25 | SPOT peptide array binding signal intensity (CaSho1): 353 | SPOT peptide array binding signal intensity (CaSla1-D1-D2): 1140 | SPOT peptide array binding signal intensity (CaSla1-D3): 0.5 | SPOT peptide array binding signal intensity (ScAbp1): 84 | SPOT peptide array binding signal intensity (ScBbc1): 11 | SPOT peptide array binding signal intensity (ScBem1-D1): 88 | SPOT peptide array binding signal intensity (ScBzz1-D1): 31 | SPOT peptide array binding signal intensity (ScBzz1-D2): 12.5 | SPOT peptide array binding signal intensity (ScCyk3): 54 | SPOT peptide array binding signal intensity (ScFus1): 47.5 | SPOT peptide array binding signal intensity (ScHof1): ≤ 0 | SPOT peptide array binding signal intensity (ScHse1): 420 | SPOT peptide array binding signal intensity (ScLsb1): 2.5 | SPOT peptide array binding signal intensity (ScLsb2): 1 | SPOT peptide array binding signal intensity (ScLsb3): ≤ 0 | SPOT peptide array binding signal intensity (ScLsb4): 8 | SPOT peptide array binding signal intensity (ScMyo3): 8.5 | SPOT peptide array binding signal intensity (ScMyo5): 2 | SPOT peptide array binding signal intensity (ScNbp2): 47 | SPOT peptide array binding signal intensity (ScPex13): ≤ 0 | SPOT peptide array binding signal intensity (ScRvs167): 0.333 | SPOT peptide array binding signal intensity (ScSho1): 4000 | SPOT peptide array binding signal intensity (ScSla1-D1-D2): 2340 | SPOT peptide array binding signal intensity (ScSla1-D3): 54 | SPOT peptide array binding signal intensity (SpAbp1-D1): 205 | SPOT peptide array binding signal intensity (SpBbc1): 1.5 | SPOT peptide array binding signal intensity (SpBzz1-D1): 204 | SPOT peptide array binding signal intensity (SpBzz1-D2): ≤ 0 | SPOT peptide array binding signal intensity (SpCyk3): 3 | SPOT peptide array binding signal intensity (SpHof1): 2190 | SPOT peptide array binding signal intensity (SpHof1-2): 1340 | SPOT peptide array binding signal intensity (SpHof1-3): 1120 | SPOT peptide array binding signal intensity (SpHse1): 216 | SPOT peptide array binding signal intensity (SpLsb1): ≤ 0 | SPOT peptide array binding signal intensity (SpLsb4): 64.5 | SPOT peptide array binding signal intensity (SpMyo1): 24.8 | SPOT peptide array binding signal intensity (SpNbp2): 39.5 | SPOT peptide array binding signal intensity (SpPex13): 5 | SPOT peptide array binding signal intensity (SpRvs167): 4.33 | SPOT peptide array binding signal intensity (SpSla1-D1-D2): 1130 | SPOT peptide array binding signal intensity (SpSla1-D3): ≤ 0

From the supplement of paper PMC4466140
